CCHF vOTU inh: blocks the CCHF virus ovarian tumor domain protease; CCHFV vOTU protease, Pep-AMC fluorescence; inhibition, % at 11.5 µM; hit rate 0.55% among 370,000; AID 651958
Mtb FBA inh: inhibits M. tuberculosis FBA enzyme; P9WQA3; purified M. tuberculosis FBA, fluorescence read-out; inhibition, % at 1 µM; hit rate 2.3% among 360,000; AID 588726; in the data active = inhibition above about 27%
RecA intein inh: blocks M. tuberculosis RecA intein splicing. cell-free RecA intein splicing, fluorescence. inhibition, % (test concentration not listed). hit rate 0.75% among 290,000; in the data active = inhibition above about 30%
Target sequence (P9WHJ3 whole entry, looked up): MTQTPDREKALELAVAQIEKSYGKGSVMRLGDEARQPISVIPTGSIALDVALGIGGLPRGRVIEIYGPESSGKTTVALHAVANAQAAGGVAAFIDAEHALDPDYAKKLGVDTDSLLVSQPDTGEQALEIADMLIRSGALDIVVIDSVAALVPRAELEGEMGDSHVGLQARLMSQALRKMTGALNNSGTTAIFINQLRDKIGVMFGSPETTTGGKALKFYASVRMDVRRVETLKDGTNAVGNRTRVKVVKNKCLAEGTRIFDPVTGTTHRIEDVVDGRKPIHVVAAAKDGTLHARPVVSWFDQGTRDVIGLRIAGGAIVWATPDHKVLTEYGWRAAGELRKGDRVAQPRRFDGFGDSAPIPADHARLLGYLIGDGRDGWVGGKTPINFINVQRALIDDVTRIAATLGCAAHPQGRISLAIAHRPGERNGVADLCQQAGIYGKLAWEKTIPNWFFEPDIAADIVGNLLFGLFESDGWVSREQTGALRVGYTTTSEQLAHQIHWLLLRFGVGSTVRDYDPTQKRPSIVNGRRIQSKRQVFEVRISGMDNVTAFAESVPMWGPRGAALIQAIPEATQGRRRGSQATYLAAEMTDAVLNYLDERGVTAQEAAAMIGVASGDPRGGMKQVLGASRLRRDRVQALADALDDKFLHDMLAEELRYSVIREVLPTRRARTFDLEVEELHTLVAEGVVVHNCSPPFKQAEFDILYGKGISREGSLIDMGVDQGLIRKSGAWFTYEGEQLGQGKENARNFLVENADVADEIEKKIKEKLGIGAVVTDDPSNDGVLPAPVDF
GDH-TPI counter: inhibits GDH-TPI coupling enzymes, artifact for Mtb FBA screen | AID 588335 | GDH-TPI coupled enzyme counterscreen, NADH absorbance | inhibition, % at 4.8 µM | hit rate 1.2% among 360,000
A number is an active result; – = inactive; · = not tested or not shown; + = active, no number. Only some compounds are listed: those with a hit (about 4.2% of all), similar ones and a draw of the others. Cut-off read from the data, not from the text of the source, unless noted: active = inhibition above about 30%; inactive = the rest.

SMILES	CCHF vOTU inh	Mtb FBA inh	RecA intein inh	GDH-TPI counter
COc1ccc2c(c1)-c1nc(/N=C/c3ccc(O)cc3)sc1CC2	–	–	·	–
O=C(Nc1ccccc1)c1cc(S(=O)(=O)N2CCCCC2)ccc1N1CCOCC1	–	–	·	–
CC(=O)c1c(C)[nH]c(C(=O)Nc2cccc(C(F)(F)F)c2)c1C	–	–	–	–
O=C(O)c1cccc(-c2ccc(/C=N/n3cnnc3)o2)c1	–	–	–	35
CCOc1ccc(N(CC(=O)NCCSCc2ccccc2)S(C)(=O)=O)cc1	–	–	–	–
CC(c1ccccc1)N1CCn2c(nc3cc(NS(C)(=O)=O)ccc32)C1 (centres undefined)	–	–	–	–
Cc1ccccc1C(=O)Nc1ccnn1C1CCN(C(=O)C2CCOC2)CC1 (centres undefined)	–	–	–	–
CC(=O)COc1ccc2c(C)c(C)c(=O)oc2c1	–	131	–	–
Cn1c(=O)c2cc3ccc(Cl)cc3nc2n(C)c1=O	–	–	–	–
COC(=O)c1ccccc1Nc1ccccc1	33.6	–	·	–
CC(=O)Cc1nsc(NC(=O)c2ccccc2Cl)n1	–	–	–	–
Cc1coc2cc3oc(=O)cc(C)c3cc12	–	–	–	–
COc1ccc(C(=O)NCCS(=O)(=O)N(C)C2CCCCC2)cc1	–	–	–	–
COCCn1c(C)c(C)c(S(=O)(=O)c2ccccc2)c1N	–	–	–	–
COc1cc2ccccc2nn1	–	–	–	–
COc1cc(C(C#N)N2CCC(c3ccccc3)=N2)ccc1O (centres undefined)	–	–	–	36
COc1ccc(/C=C/C(=O)Nc2ccc(C(N)=O)cc2)cc1OC	–	–	–	53.1
COc1cccc(C(=O)c2sc(NC(C)C)nc2N)c1	–	–	–	–
O=C(CSCC(=O)Nc1cccc2ccccc12)Nc1cccc2ccccc12	–	–	–	–
COCC(=O)Nc1ccc(-c2cn3cccnc3n2)cc1	–	+	–	–
Cc1oc2cc(O)ccc2c(=O)c1N1C(=O)c2ccccc2C1=O	–	–	–	–
OCC[n+]1c2ccccc2nc2ccc(N3CCOCC3)cc21	–	–	31.0	–
COc1ccc(/C=C/C(=O)NCCN2CCOCC2)cc1OC	–	–	–	–
Cn1c(=O)c2c(-c3ccccc3)n(-c3cccc(O)c3)cc2n(C)c1=O	–	–	·	·
CCN1CC=C2C(C#N)=C(N)C(C#N)(C#N)C(c3cc(Cl)ccc3Cl)C2C1 (centres undefined)	–	33	–	–
SMILES	CCHF vOTU inh	Mtb FBA inh	RecA intein inh	GDH-TPI counter
COc1cc2cnc(CCO[C@H]3CCCCO3)cc2cc1OC	–	–	·	–
Cc1ccc(S(=O)(=O)CCC(=O)Nc2nnc(-c3cccs3)o2)cc1	–	–	–	–
O=[N+]([O-])c1ccc(-c2ccc(/C=N/n3cnnc3)o2)c(Br)c1	–	–	–	–
COc1ccc2cc3cc(C(=O)NC(C)C)oc3nc2c1	–	+	–	31.5
COc1ccc(-c2cn3cccnc3n2)cc1F	–	+	–	–
CCOC(=O)Cc1c(C)nc2c(-c3ccc(Cl)cc3)c[nH]n2c1=O	–	56.0	–	–
CC1(C(=O)NC2CCCC2)CCC(=O)N1CCCn1ccnc1 (centres undefined)	–	–	·	·
COc1cccc(N/C=C(\C#N)c2ccc(OCCCF)cc2)c1	–	–	–	33.2
Cc1ccc(NC(=O)CSCC(=O)OCc2cc(=O)oc3cc(O)ccc23)c(C)c1	–	119	–	–
Nc1nccnc1C(=O)OCC(=O)NNC(=O)c1ccccc1	–	159.7	–	–
CCOC(=O)N1CCN(c2c(-c3ccc(C)cc3)c(=O)c2=O)CC1	–	–	·	34.3
COc1ccc(C2C(C(=O)Nc3ccc(C)c(C)c3)CCC(=O)N2c2ccc(OC)cc2)cc1 (centres undefined)	–	·	·	·
Cc1cccc(N(Cc2ccccc2)C(=O)CN2C(=O)NC3(CCCC3)C2=O)c1	–	–	·	–
COc1ccc(C2=Nn3c(nnc3-c3ccccn3)SC2)cc1OC	–	–	–	35
CN(C)c1ccc(C(=O)N/N=C/c2ccccn2)cc1	–	–	–	35.0
COCCCN=Cc1c(O)[nH]c(=S)[nH]c1=O	–	–	–	33
COc1ccc(/C=C(\C#N)C(=O)N2CCOCC2)cc1Br	–	–	–	37.1
Cc1cc(=O)n2c3ccccc3n(CC(O)CN3CCCCC3)c2c1C#N (centres undefined)	–	–	–	50.0
COc1ccc(/C=N/NC(=O)c2nc(-c3ccccc3)n(-c3ccccc3)n2)cc1	–	–	–	33
CC(=O)Cc1nsc(NC(=O)c2oc(-c3ccccc3Cl)cc2C)n1	–	–	–	56.2
